# Where “and” joins values, the source holds several entries; their conditions need not be identical. Equal entries are not always repeated. Where a structure was tested more than once in an assay, its records may differ in their call. Calls of active or inactive are those of the source. Calls follow the shape of the full dose curve.
# Test: qHTS assay to identify small molecule agonists of the estrogen related receptor (ERR) signaling pathway from Tox21 library (AID 1224849); also: nearly all actives have a fitted effect of over 15% in size
# Details: ERR reporter cell line, ONE-Glo luciferase, 18 h; at 8.39 µM (top of the series)
# Excerpt: National Center for Advancing Translational Sciences [NCATS]
# NIH Chemical Genomics Center [NCGC]
# U.S. Environmental Protection Agency [EPA]
# National Institutes of Environmental Health Sciences [NIEHS]
# National Toxicology Program [NTP]
# Estrogen related receptors (ERRs), the first orphan nuclear receptors discovered, play an important role in the control of cellular energy metabolism. ERRs are required for high-energy production in response to the environmental challenges. ERR-alpha was also identified as an adverse marker for breast cancer progression; ERR-alpha-positive tumors have a poor prognosis. To screen and to identify environmental compounds that perturb the ERR signaling pathways could provide valuable information for potential therapeutic or preventive measures in the treatment of metabolic disease. For identifying ERR agonists, ERR cell line (provided by NTP) has been used to screen Tox21 10K library.
# The ERR cells were dispensed at 2,000 cells/5 ul/well in 1536-well white plates using a Multidrop dispenser. After the assay plates were incubated at a 37 C/5% CO2 incubator for 6 hours, 23 nL of compounds dissolved in DMSO, positive and negative controls or DMSO only was transferred to the assay plate by a pin tool. The plates were incubated at 37 C for 18 hours. 4 ul/well of One-Glo reagent was added into the assay plates using a Flying Reagent Dispenser. After 30-minute incubation at room temperature, the luminescence intensity in the plates was measured using a ViewLux plate reader.
# % is scaled to controls: 0 for no effect and ±100 for the full control effect.
row,Compound,"activity change, positive = activation"
1,NCCNCCNCCNCCN,3.41% (inactive)

# Same assay, conditions: ERR reporter cell line, ONE-Glo luciferase, 18 h; at 42.5 µM (top of the series)
row,Compound,"activity change, positive = activation"
1,CC#C[C@]1(O)CC[C@H]2[C@@H]3CCC4=CC(=O)CCC4=C3[C@@H](c3ccc(N(C)C)cc3)C[C@@]21C,-53.3% (inactive)
2,CS(=O)(=O)Nc1ccc([N+](=O)[O-])cc1Oc1ccccc1,-19.6% (inactive)
3,O=C1O[C@H](CO)[C@@H](O)[C@H](O)[C@H]1O,3.62% (inactive)
4,Cn1c([N+](=O)[O-])cnc1COC(N)=O,3.23% (inactive)
5,Cc1cc(O)c2c(c1)C(=O)c1cc(O)cc(O)c1C2=O,-4% (inactive)
6,CC1(C)O[C@@H]2C[C@H]3[C@@H]4C[C@H](F)C5=CC(=O)CC[C@]5(C)[C@H]4[C@@H](O)C[C@]3(C)[C@]2(C(=O)CO)O1,-3.03% (inactive)
7,OC[C@@H](O)[C@H](O)[C@H](O)[C@@H](O)CO,4.66% (inactive) and 4.1% (inactive)
8,O=C(c1cc(O)c(O)c(O)c1)c1ccc(O)c(O)c1O,-6.33% (inactive)
9,O=S(=O)(O)CCS,-0.0445% (inactive)
10,Nc1cc(-c2ccncc2)c[nH]c1=O,-5.23% (inactive)
11,C[C@@H](O)[C@H]1C(=O)N2C(C(=O)O)=C(S[C@@H]3CN[C@H](C(=O)N(C)C)C3)[C@H](C)[C@H]12,6.5% (inactive) and 3.13% (inactive)
12,CC1Cc2ccccc2N1NC(=O)c1ccc(Cl)c(S(N)(=O)=O)c1 (stereo unspecified),-17.1% (inactive)

# Same assay, conditions: ERR reporter cell line, ONE-Glo luciferase, 18 h; at 92.4 µM (top of the series)
row,Compound,"activity change, positive = activation"
1,CC#C[C@]1(O)CC[C@H]2[C@@H]3CCC4=CC(=O)CCC4=C3[C@@H](c3ccc(N(C)C)cc3)C[C@@]21C,-62.2% (inactive)
2,CCCCCCCCCCCCOCC1CO1 (stereo unspecified),-2.77% (inactive) and -4.37% (inactive)
3,CS(=O)(=O)Nc1ccc([N+](=O)[O-])cc1Oc1ccccc1,-48.5% (inactive)
4,Clc1cc(Cl)c(Cl)cc1Cl,6.69% (inactive) and 12.5% (inactive)
5,CCCCC(CC)COC(=O)/C=C\C(=O)OCC(CC)CCCC (stereo unspecified),-6.56% (inactive) and 3.66% (inactive)
6,O=C(Cl)c1c(Cl)c(Cl)c(C(=O)Cl)c(Cl)c1Cl,2.78% (inactive) and 1.3% (inactive)
7,C=C(C#N)C(=O)OCC,7.93% (inactive) and 0.135% (inactive)
8,O=[N+]([O-])C(CO)(CO)CO,10.1% (inactive) and 10.2% (inactive)
9,ClC1=C(Cl)C(Cl)(Cl)C(Cl)=C1Cl,5.38% (inactive) and 4.2% (inactive)
10,O=C1O[C@H](CO)[C@@H](O)[C@H](O)[C@H]1O,-0.676% (inactive)
11,Cn1c([N+](=O)[O-])cnc1COC(N)=O,6.73% (inactive)
12,Cc1cc(O)c2c(c1)C(=O)c1cc(O)cc(O)c1C2=O,-40.4% (inactive)
13,CC1(C)O[C@@H]2C[C@H]3[C@@H]4C[C@H](F)C5=CC(=O)CC[C@]5(C)[C@H]4[C@@H](O)C[C@]3(C)[C@]2(C(=O)CO)O1,-6.71% (inactive)
14,O=C(c1cc(O)c(O)c(O)c1)c1ccc(O)c(O)c1O,-10.5% (inactive) and -15.9% (inactive)
15,c1ccc2ccccc2c1,7.43% (inactive) and 7.09% (inactive)
16,OC1CCCC1,4.85% (inactive) and 0.946% (inactive)
17,OC[C@@H](O)[C@@H](O)[C@H](O)[C@@H](O)CO,3.67% (inactive) and 4.92% (inactive)
18,O=S(=O)(O)CCS,-7.56% (inactive)
19,C=C1C2CCC(C2)C1(C)C (stereo unspecified),0.557% (inactive) and 4.73% (inactive)
20,CCCCCCCCCC(=O)O,-1.8% (inactive) and -5.57% (inactive)
21,O=C(O)c1cc(-c2ccccc2)nc2ccccc12,1.96% (active)
22,O=[N+]([O-])c1cccc(Cl)c1,8.37% (inactive) and -4.75% (inactive)
23,CCOC(=O)/C=C\C(=O)OCC,1.73% (inactive) and 0.529% (active)
24,Nc1cc(-c2ccncc2)c[nH]c1=O,-0.579% (inactive)
25,CCCCC(CC)COC(C)=O (stereo unspecified),8.75% (inactive) and 0.0839% (inactive)
26,NCCNCCNCCNCCN,2.98% (inactive)
27,O=S(=O)(Oc1ccc(Cl)cc1Cl)c1ccccc1,-20% (inactive) and 8.74% (inactive)
28,CC1Cc2ccccc2N1NC(=O)c1ccc(Cl)c(S(N)(=O)=O)c1 (stereo unspecified),-13.4% (inactive)

# Source: PubChem BioAssay (Tox21)
